BAZ2B block: blocks human BAZ2B; Q9UIF8; AlphaScreen BAZ2B-H3K14Ac peptide displacement; Potency, µM (doses to about 114 µM), inactives show top-dose activity change, negative = inhibition, actives largely listed as inhibitors; 360,000 compounds, 4.4% hits; AID 504333; note: % is set by controls: 0 for no effect and ±100 for the full control effect; nearly all actives have a fitted effect of over 60% in size
Target sequence (Q9UIF8 whole entry, looked up): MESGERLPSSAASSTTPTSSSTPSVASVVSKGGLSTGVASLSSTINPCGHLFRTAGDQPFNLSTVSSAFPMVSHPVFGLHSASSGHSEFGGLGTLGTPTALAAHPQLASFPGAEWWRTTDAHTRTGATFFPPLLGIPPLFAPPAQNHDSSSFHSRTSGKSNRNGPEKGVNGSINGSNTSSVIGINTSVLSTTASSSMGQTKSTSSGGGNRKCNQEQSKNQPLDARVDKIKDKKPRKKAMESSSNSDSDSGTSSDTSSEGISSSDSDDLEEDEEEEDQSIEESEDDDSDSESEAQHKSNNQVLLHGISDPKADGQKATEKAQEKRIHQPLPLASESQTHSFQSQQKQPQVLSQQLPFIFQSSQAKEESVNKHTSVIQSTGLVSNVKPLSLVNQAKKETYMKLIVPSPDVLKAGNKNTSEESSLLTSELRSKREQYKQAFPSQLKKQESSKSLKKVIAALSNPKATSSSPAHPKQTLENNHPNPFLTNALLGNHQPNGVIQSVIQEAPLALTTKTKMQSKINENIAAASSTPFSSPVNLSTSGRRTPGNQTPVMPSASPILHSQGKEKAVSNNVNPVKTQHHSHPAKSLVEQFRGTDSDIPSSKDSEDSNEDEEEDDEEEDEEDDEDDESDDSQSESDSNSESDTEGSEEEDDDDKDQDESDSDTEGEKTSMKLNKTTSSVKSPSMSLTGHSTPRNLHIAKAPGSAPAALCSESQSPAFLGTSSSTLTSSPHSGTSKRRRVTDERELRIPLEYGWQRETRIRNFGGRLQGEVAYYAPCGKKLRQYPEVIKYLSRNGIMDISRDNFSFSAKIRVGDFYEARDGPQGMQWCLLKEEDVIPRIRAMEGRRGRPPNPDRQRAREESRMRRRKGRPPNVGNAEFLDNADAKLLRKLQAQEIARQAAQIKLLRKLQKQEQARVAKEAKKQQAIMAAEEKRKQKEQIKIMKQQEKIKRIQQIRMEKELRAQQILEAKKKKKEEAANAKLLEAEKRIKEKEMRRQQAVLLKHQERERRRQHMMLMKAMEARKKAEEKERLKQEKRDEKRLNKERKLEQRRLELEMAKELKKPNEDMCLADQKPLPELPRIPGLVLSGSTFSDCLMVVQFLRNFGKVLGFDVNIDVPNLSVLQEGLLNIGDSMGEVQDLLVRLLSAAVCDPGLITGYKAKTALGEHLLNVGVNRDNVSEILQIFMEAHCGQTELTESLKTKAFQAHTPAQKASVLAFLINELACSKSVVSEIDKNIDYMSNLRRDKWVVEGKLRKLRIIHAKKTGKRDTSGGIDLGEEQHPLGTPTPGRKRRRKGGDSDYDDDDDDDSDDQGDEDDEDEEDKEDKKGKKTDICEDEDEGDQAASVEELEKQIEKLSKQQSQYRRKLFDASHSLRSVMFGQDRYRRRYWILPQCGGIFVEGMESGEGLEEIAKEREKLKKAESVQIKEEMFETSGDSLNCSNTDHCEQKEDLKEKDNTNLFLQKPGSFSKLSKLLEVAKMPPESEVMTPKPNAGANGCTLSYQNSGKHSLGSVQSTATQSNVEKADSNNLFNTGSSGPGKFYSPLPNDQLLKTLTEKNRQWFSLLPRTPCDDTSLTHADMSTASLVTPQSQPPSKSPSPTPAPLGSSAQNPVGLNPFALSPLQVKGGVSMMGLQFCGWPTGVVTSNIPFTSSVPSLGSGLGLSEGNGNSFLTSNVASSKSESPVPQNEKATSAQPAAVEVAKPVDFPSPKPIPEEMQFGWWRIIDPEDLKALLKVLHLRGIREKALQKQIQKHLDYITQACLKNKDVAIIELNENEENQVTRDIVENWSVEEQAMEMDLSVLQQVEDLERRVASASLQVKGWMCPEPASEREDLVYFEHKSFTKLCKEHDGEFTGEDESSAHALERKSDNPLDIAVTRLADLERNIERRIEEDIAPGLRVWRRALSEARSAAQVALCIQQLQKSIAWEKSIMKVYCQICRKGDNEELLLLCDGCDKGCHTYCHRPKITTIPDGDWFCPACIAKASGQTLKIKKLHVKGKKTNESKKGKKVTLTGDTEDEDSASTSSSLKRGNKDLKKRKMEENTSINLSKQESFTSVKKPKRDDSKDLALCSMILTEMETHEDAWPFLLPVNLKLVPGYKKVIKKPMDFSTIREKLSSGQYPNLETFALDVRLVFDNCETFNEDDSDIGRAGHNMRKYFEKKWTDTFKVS
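AlphaScreen displacement: compounds (up to 110uM) incubated 30 min at room temperature with a preformed 50 nM BAZ2B/50 nM biotinylated H3K14Ac peptide complex in PBS pH 7.4 with Tween-20. Donor and acceptor beads at 10 ug/mL final added, 20 min light-protected before reading.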
Sfp inh: Sfp phosphopantetheinyl transferase inhibition | Biochemical Sfp PPTase activity, qHTS | Potency, µM, for inactives: largest response in the series, negative = inhibition, usual class: inhibitors | 310,000 compounds, 3.5% hits | AID 1490;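 note: the enzyme is Sfp with the accession as filed and its product quenches rhodamine fluorescence; 0% = enzyme reaction without inhibitor and -100% = no enzyme wells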
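Fluorescence-quenching assay with 15 nM Sfp, 5 uM rhodamine-CoA and 12.5 uM BHQ-2-labelled ybbR peptide in pH 7.6 Hepes/MgCl2 buffer. Enzyme was pre-incubated with compound for 15 min at room temperature. Rate was taken from the 30-min fluorescence change (525/598 nm).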
HP1b binding inh: inhibitors of HP1-beta chromodomain binding to methylated histone tails; AID 540317; Potency, µM (series often up to 114 µM), for the others: at the top dose activity change, negative = inhibition, usual class: inhibitors; 390,000 compounds, 0.56% hits; AlphaScreen HP1-beta / biotin-H3K9me3 peptide binding; P83916; note: nearly all actives have a fitted effect of over 70% in size
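HP1-beta protein (50 nM final) preincubated 30 min at room temperature with biotinylated H3(1-18)K9me3 peptide (50 nM) in PBS pH 7.4, 0.01% Tween-20, then compound added for 30 min. AlphaScreen streptavidin donor/nickel chelate acceptor beads (10 ug/mL final), 30 min dark, luminescence read.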
JMJD2A Tudor: blocks the human JMJD2A Tudor domain | AlphaScreen JMJD2A-Tudor / H3K4me3 peptide binding | Potency, µM (series often up to 114 µM), inactives show top-dose activity change, negative = inhibition, most hits filed as inhibitors | O75164 | AID 504339 | 390,000 compounds, 4.4% hits; note: % is set by controls: 0 for no effect and ±100 for the full control effect; nearly all actives have a fitted effect of over 50% in size
G9a block: blocks human histone lysine methyltransferase G9a. 350,000 compounds, 8.8% hits. G9a H3K9 monomethylation, AlphaScreen, 2 h. Potency, µM (highest dose often 102 µM), for the others: top-dose activity, negative = inhibition, most hits filed as inhibitors; note: % is set by controls: 0 for no effect and ±100 for the full control effect; nearly all actives have a fitted effect of over 75% in size
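Enzyme 20 nM + cpd, 15 min RT; add b-H3K9 pep 500 nM / SAM 20 uM; 2 h RT; anti-H3K9me1 Ab 0.5 ug/mL + SA donor / anti-rabbit acceptor beads 20 ug/mL each, 10 min; AlphaScreen read.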
* = called active by the depositor; ? = inconclusive; . = no result shown; [ ] = remark or other dose. Compounds with a hit are over-represented: about 12% of the library has one in this group of screens. Calls come from the whole dose curve; as a rule, active = well fitted curve in the direction sought with a large enough effect; inconclusive = small, poorly fitted or top-dose-only effect, or another doubt; inactive = no such curve, though single readings can be large; an effect the other way counts as inactive or inconclusive. Potency is the fitted concentration of half-maximal effect.

SMILES	BAZ2B block	Sfp inh	HP1b binding inh	JMJD2A Tudor	G9a block
CC1CC(=O)Nc2ccccc2N1C(=O)CSc1nnnn1C (stereo not drawn)	.	.	38%	-3%	.
Cc1ccc(Cn2c(O)c(N=NC(=S)Nc3ccccc3F)c3ccccc32)cc1	40µM*	8%	-8%	?	11µM*
C=CCn1c(O)c(N=NC(=S)Nc2ccccc2F)c2ccccc21	?	-6%	?	10µM*	11µM*
CC(C)Cc1ccc(CC(=O)O)cc1	.	?	.	.	11µM*
CC(C)CN1C(=O)c2ccc(C(=O)Nc3ccccc3C(=O)O)cc2C1=O	5%	13%	-4%	22µM*	?
O=C(Nc1ccc(N2CCC(c3ccccc3)C2)c(C(=O)O)c1)c1ccc(Cl)cc1 (stereo not drawn)	-34%	.	16%	?	10µM*
N[C@@]1(C(=O)O)CN[C@@H](C(=O)O)C1	.	22µM*	.	.	29%[59 µM]
CCOC(=O)CCc1c(C)nc(SCCN2CCCC2)c(C#N)c1C	-18%	-4%	51%	-9%[57.1 µM]	40µM*
O=C1S/C(=C\c2ccccn2)C(=O)N1Cc1ccccc1F	6%	25%	1%	-20%	18µM*
C[C@]12CCC(=O)C=C1CCC1C2C(O)C[C@]2(C)C1CC[C@]2(O)C(=O)CO (stereo partly drawn)	.	14%	.	.	-3%[2.33 µM]
COc1ccccc1NC(=O)CSC1=Nc2ccccc2C2=NC(CC(=O)NCc3ccc4c(c3)OCO4)C(=O)N12 (stereo not drawn)	-16%	.	7%	-31%	-3%[59 µM]
CCOC(=O)c1sc(NC(=O)C2CCC2)cc1C	-14%	-8%	119%	-10%	3%
COc1cc(OC)cc(C(=O)NC(=S)Nc2ccc(N3CCCC3)cc2)c1	?	?	?	?	10µM*
Cc1nn(-c2ccc(F)cc2)c(Cl)c1C(=O)OC(C)C(=O)N(C)C1CCCCC1 (stereo not drawn)	1%	.	16%	6%	10%[12.7 µM]
Cc1cc(C(=O)COC(=O)c2n[nH]c(=O)c3ccccc23)c(C)n1C(C)C	?	.	11%	-19%	-12%[12.7 µM]
CN(Cc1ccc(Cl)cc1Cl)C(=O)CN1C(=O)NC2(CCCC2)C1=O	-2%	.	39%	-2%	35µM*
C=CCN1C=C2C(=O)C(C)(OC(=O)c3cccs3)C(=O)C=C2C=C1CCCC(=O)OC (stereo not drawn)	79µM*	0%	11%	-29%	-6%[12.7 µM]
Cc1cc(/C=N/n2cnnc2)c(C)n1-c1ccc(C(=O)O)cc1	.	21%	35%	-5%	1%[59 µM]
O=C(NCCNCc1ccccc1)c1ccco1	.	.	-11%[57 µM]	25µM*	.
CCN(CC)C(=O)c1sc(NC(=O)C(C)Sc2nc(-c3ccccc3)cc(C(F)(F)F)n2)c(C(=O)OC)c1C (stereo not drawn)	-5%	.	-23%	-11%	3.5µM*
COc1ccc(CNC(=O)CCc2ccc(S(=O)(=O)N3CCCCCC3)cc2)cc1	1%	.	30%	-3%	5%[2.33 µM]
C#CCOCCOCCOCCNc1nc(N2CCN(C(=O)[C@H]([C@@H](C)CC)n3cc(CCCCN)nn3)CC2)nc(N2CCN(C(=O)[C@H](CCCCN)n3cc(CC(C)O)nn3)CC2)n1 (stereo partly drawn)	?	.	23%	-34%	-37%[2.33 µM]
CC1CCc2[nH]c3ccc(C(=O)N4CCCC(C(F)(F)F)C4)cc3c2C1 (stereo not drawn)	32µM*	.	-4%	?	35µM*
COC(=O)C1=C(C)N(Cc2ccccc2)C2=C3C(=O)N(C)C(=O)C3[C@@](O)(C(=O)OC)C(=O)N2C1c1ccccc1 (stereo partly drawn)	.	31%	.	.	.
CCOC(=O)c1ccc(NC(=O)Nc2c[nH]c(=O)[nH]c2=O)cc1	-7%	.	58%	-19%	-24%[59 µM]
CCC1=NN2C(=N)/C(=C\c3ccc(SCc4ccco4)o3)C(=O)N=C2S1	50µM*	45µM*	-15%	?	7.1µM*
CCOc1ccccc1C(=O)NCC(=O)N1CCC(C)CC1	.	.	19%	-2%	.
